Source: PubChem
ST2 inh: inhibitors of human ST2 (IL1RL1) binding to IL-33, primary screen, biochemical, AlphaLISA; Interleukin-1 receptor-like 1 (Homo sapiens), Q01638; AlphaLISA ST2-Fc/biotin-IL-33 interaction, 1 h; inhibition, % for hits at 17 µM; actives 2.3% (n = 78,000); AID 1259354, 2018; in the data active = inhibition above about 30%
Target sequence (Q01638 whole entry, looked up): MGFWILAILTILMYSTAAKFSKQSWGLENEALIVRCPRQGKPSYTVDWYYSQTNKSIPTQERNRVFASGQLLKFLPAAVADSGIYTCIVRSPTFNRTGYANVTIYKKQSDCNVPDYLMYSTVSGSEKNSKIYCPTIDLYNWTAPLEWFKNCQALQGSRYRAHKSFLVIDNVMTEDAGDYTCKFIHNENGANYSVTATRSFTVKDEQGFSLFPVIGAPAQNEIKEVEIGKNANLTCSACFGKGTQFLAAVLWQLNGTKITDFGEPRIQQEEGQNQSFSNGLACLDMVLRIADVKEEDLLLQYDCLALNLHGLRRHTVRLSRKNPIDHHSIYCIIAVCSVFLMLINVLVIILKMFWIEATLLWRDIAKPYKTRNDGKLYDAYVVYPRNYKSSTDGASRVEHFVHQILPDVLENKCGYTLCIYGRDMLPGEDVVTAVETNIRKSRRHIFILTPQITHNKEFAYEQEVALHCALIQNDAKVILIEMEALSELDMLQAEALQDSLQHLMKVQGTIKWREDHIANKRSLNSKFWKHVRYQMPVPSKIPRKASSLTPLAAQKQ
A number is an active result; – = inactive. The entries come from a sample that favours hits as a whole.

SMILES	ST2 inh
COc1ccc(N2CCN(c3cc(N4CCN(C)CC4)ccc3[N+](=O)[O-])CC2)cc1	44%
O=C(CC1=CCNCC1)N1CCC(c2cc(Cc3ccccc3)[nH]n2)CC1	–
CC1=NN(c2ccccc2)C(=O)/C1=C/c1ccc(O)c(Cl)c1	–
CCCc1[nH]nc2c1C(c1ccc(Br)cc1)C(C#N)=C(N)O2 (stereo not given)	–
CCCCOC(=O)CSC1=C(C#N)C(c2ccc(Cl)cc2Cl)CC(=O)N1 (stereo not given)	–
Cc1cc(-c2c(-c3ccccc3)ncn2CCOc2nonc2C)n[nH]1	–
Cc1ccc(-c2nnc([C@H]3CCN(CCCc4ccccc4)C3)o2)cc1	–
COc1ccc(NC(=O)CC2SC(N)=NC2=O)c([N+](=O)[O-])c1 (stereo not given)	–
CC1(C)CC(=O)C2=C(C1)Nc1ccccc1N(C(=O)Cc1ccc(Cl)cc1)C2c1ccco1 (stereo not given)	–
COc1cc([N+](=O)[O-])cc(C=Nc2ncccc2O)c1O	42%
c1ccc(C(Cn2ccnc2)n2ccnc2-c2cnc[nH]2)cc1 (stereo not given)	–
O=C(c1cccc2c1-c1ccccc1/C2=N\O)N1CCCCC1	–
Cc1ccc2c(Cl)c(C(=O)N3CCCCC3)sc2c1	–
Cc1cccc(N2C(=O)CC(N3CCN(c4ccc(F)cc4)CC3)C2=O)c1 (stereo not given)	–
O=[N+]([O-])c1nn(-c2ccccc2)[n+]([O-])c1N1CCCCCC1	–
O=C(Nc1ccc(F)c(F)c1)c1cnccn1	–
COc1ccc(N=C2SCC(=O)N2c2ccc(OC)cc2)cc1	–
O=C(c1ccc(-n2cnnc2)cc1)N1CC=C(c2ccccc2)CC1	–
COc1ccc(Oc2c(C(F)(F)F)oc3cc(OC)ccc3c2=O)cc1	–
O=C(c1ccc(Cl)cc1)N1CCC(C(=O)N2CCC(Cc3ccccc3)CC2)CC1	–
CCCCC(=O)Nc1ccc(C)cc1NC(=O)c1cc2ccccn2n1	–
O=C(Cn1c2ccccc2c(=O)c2ccccc21)Nc1ccccc1C(F)(F)F	39.0%
CCC(N)C12C[C@@H]3C[C@@H](CC(O)(C3)C1)C2 (stereo not given in full)	–
CCc1cccc(C)c1NC(=O)COc1ccc(Cl)cc1Cl	–
Cc1csc(NC(=O)C2CCN(S(=O)(=O)c3cccnc3)CC2)n1	–
SMILES	ST2 inh
C=CCOc1ccc(/C=C2/C(=O)N(c3ccc(Cl)c(Cl)c3)N=C2C)cc1OC	–
CC(=O)Nc1ccc(S(=O)(=O)N2C[C@@H]3C[C@H](C2)c2ccc(-c4ccccc4CN4CCOCC4)c(=O)n2C3)cc1	–
Nc1nc(NCc2ccccc2)nc(-c2cccc(F)c2F)n1	–
COc1ccc(C(=O)NCc2nc3cccnc3n2Cc2ccc(C)cc2)cc1	–
CC(O)c1nc2ccccc2n1Cc1ccccc1 (stereo not given)	36%
O=C(NCc1cccs1)c1cc(-c2ccc(Br)s2)nc2ccccc12	–
CCOc1ccc(Nc2c(OCC)c(=O)c2=O)cc1	–
CCOc1cc(/C=C2/SC(=Nc3ccccc3)NC2=O)ccc1OC	–
Cc1cccc(CN2CCN(C(=O)c3cc(C)c(C)n(C)c3=O)C(C)C2=O)c1 (stereo not given)	–
Cc1cc2c(NCc3ccc(Cl)cc3)ncnc2s1	–
Cc1ccccc1-n1nc2c(c1NC(=O)c1cc(Br)ccc1Cl)CS(=O)C2 (stereo not given)	–
O=C1CC2(CCCCC2)Oc2ccc(O)cc21	–
Cc1cccc(CSC2=NCCN2C(=O)c2ccccc2C)c1	–
O=C(N=c1scc(-c2ccccc2)n1-c1ccccc1)c1ccco1	–
COc1ccc(NS(=O)(=O)c2ccc(NC(=O)COc3ccccc3)cc2)cc1	–
COc1ccc(/C=C/c2nc(-c3ccccc3O)n(-c3ccccc3)n2)cc1OC	36.0%
CC(=O)c1ccc(N2CCN(S(=O)(=O)c3ccc4c(c3)CCN4C(=O)C3CC3)CC2)cc1	–
CCc1nc2cccnc2n1C1CCN(S(=O)(=O)c2ccc(C(C)(C)C)cc2)CC1	–
Cc1ccc(N2C(=O)c3cccc([N+](=O)[O-])c3C2=O)cc1Cl	–
O=[N+]([O-])c1cccc2c1NC(c1cccc(Cl)c1Cl)C1CC=CC21 (stereo not given)	39%
O=C1C[C@H]2CC[C@@H](CN1)N2Cc1cn[nH]c1-c1ccc(F)cc1	–
CSc1ccc(-c2nccn2CCCn2ccnc2)cc1	–
c1ccc(CNc2nc(NC3CCCCC3)nc(N3CCOCC3)n2)cc1	–
COc1cccc2c1NC(c1ccc(Br)cc1)C1CC=CC21 (stereo not given)	33.0%
O=C(Nc1nnc(N=Cc2cccs2)s1)c1cccc([N+](=O)[O-])c1	–
SMILES	ST2 inh
CCN(CC)c1cc(C)c2cc(NC(=O)c3cnccn3)ccc2n1	–
COc1cccc(/C=C2/C(=O)NN(c3ccc(C)c(Cl)c3)C2=O)c1	–
CCn1cc(-c2cccnc2OC)cn1	–
COc1cccc(C2CCN2C(=O)Nc2n[nH]c(CCc3ccccc3)n2)c1 (stereo not given)	–
COc1ccc(CN2C(=Nc3ccccc3)S[C@H]3[C@@H]2[C@@H](O)[C@H](O)C[C@@H]3C(N)=O)cc1	–
c1ccc2sc([C@H]3CCNC3)nc2c1	32.0%
CCCCC(CC)CNC(=O)c1ccc(Cn2c(=O)[nH]c3ccsc3c2=O)cc1 (stereo not given)	–
Cc1cc(C)c(S(=O)(=O)N=C2C=CC(=O)c3ccccc32)cc1C	47%
CCC(C)C1N=C2c3ccccc3N=C(SCC(=O)N3CC(C)CC(C)C3)N2C1=O (stereo not given)	–
Cc1cc(=O)oc2cc(Cl)c(OC(=O)c3ccccc3)cc12	–
COCC1CCCN(C(=O)c2ccc(-c3ccc(-c4ccn[nH]4)cc3)nc2)C1 (stereo not given)	–
Cc1cc2c(cc1S(=O)(=O)N1CCCC1C(=O)N1CCc3ccccc31)OCC(=O)N2 (stereo not given)	–
Fc1cccc2c1NC(c1ccc(Br)cc1)C1CC=CC21 (stereo not given)	42.0%
Nc1ccc2oc(-c3cc(F)c(F)cc3Cl)nc2c1	–
Cc1ccc2nc(NC(=O)c3cnccn3)sc2c1	–
Cc1ccc(S(=O)(=O)N=C2C=C(Nc3cccc(C(=O)O)c3)C(=O)c3ccccc32)cc1	53%
O=S(=O)(NC1CC1)c1ccc(Br)s1	–
O=C1Nc2ccc(-c3ccccc3)cc2C(=O)N2CCN(C(=O)c3cccc(F)c3)C[C@H]12	–
COc1ccc(OCc2ccc(F)cc2)c(/C=C2\C(=O)NN(c3ccccc3)C2=O)c1	–
O=C(O)c1cccc2c1NC(c1ccccc1Br)C1CC=CC21 (stereo not given)	–
CCc1nc(-c2nccn2CCSc2nccn2C)c(C)[nH]1	–
Cc1ccc(-c2csc(=Nc3ccccc3)n2CCCN(C)C)cc1	42%
CCOc1ccc(NC(=O)Cc2ccc(OC)cc2)cc1	–
CCCc1cc(-c2cc(NC3CCNCC3)nc3[nH]ccc23)nc(C)n1	38%
O=C(Nc1cccc(Cl)c1)C1c2ccccc2C(=O)N2CCc3ccccc3C12 (stereo not given)	–
SMILES	ST2 inh
Cc1cnc(N2CCC(O)(c3ccccc3)CC2)nc1N(C)C	35.0%
O=[N+]([O-])c1cccc(C2NCCc3c2[nH]c2ccccc32)c1 (stereo not given)	–
O=C(Nc1nccs1)c1ccc(C(=O)Nc2nccs2)cc1	–
O=[N+]([O-])c1cc(C(F)(F)F)ccc1N1CCN(c2ccc([N+](=O)[O-])c3cccnc23)CC1	45%
Cc1cc(C)[n+]2c(c1C#N)SCC2C(Br)c1ccccc1 (stereo not given)	58%
Cc1[nH]nc2c1C(c1ccc(Br)cc1F)C(C#N)=C(N)O2 (stereo not given)	–
C(=Nc1cc(-c2ccccc2)nn1-c1ccccc1)c1cccnc1	33%
